The full list was thinned out, with hits kept by preference.
SARS PLpro yeast: SARS-CoV PLP inhibition in yeast. Potency, µM (doses to about 32.9 µM), for inactives: at the highest dose activity, positive = growth rescue, actives largely listed as activators. hit rate 0.19% among 330,000. S. cerevisiae expressing SARS-CoV PLpro, growth rescue; calls by dose curve; also: potency is read from the fitted curve at half-maximal effect; 0% is about no effect; nearly all actives have a fitted effect of over 55% in size
Shiga toxin inh: blocks Shiga toxin action in Vero cells. Vero cells, Shiga toxin protein synthesis inhibition reporter. inhibition, % at 38.7 µM. hit rate 9.2% among 290,000; in the data active = inhibition mostly above about 28%, no sharp cut-off; inactive = mostly below about 43%; also: 0% is about no effect
AmpC inh no detg: AmpC beta-lactamase inhibition without detergent. hit rate 0.52% among 330,000. AID 485341. Potency, µM (highest dose often 57.1 µM), inactives show top-dose activity change, negative = inhibition, usual class: inhibitors. AmpC nitrocefin hydrolysis, absorbance 480 nm, 0.0001% Triton;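 also: potency is read from the fitted curve at half-maximal effect; plate controls were no compound for no effect and no enzyme for full effect; nearly all actives have a fitted effect of over 20% in size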
Target sequence (P00811 whole entry, looked up): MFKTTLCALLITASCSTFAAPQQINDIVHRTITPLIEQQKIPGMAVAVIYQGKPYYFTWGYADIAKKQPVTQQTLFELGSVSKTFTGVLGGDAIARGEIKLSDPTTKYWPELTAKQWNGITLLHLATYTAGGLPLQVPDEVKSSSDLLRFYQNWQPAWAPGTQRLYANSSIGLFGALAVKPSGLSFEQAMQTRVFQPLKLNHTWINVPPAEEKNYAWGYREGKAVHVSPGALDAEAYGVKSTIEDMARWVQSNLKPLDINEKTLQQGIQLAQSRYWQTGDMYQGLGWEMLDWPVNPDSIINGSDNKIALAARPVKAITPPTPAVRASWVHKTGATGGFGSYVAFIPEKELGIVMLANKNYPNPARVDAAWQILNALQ
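AmpC (5.3 nM in the dispensed reagent) in 20 mM phosphate pH 7.0 with 0.01% (detergent screen) or 0.0001% Triton X-100 was preincubated with compounds for 15 min at room temperature. Nitrocefin was then added from an 800 uM solution, and hydrolysis was followed at 480 nm.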
Cycloheximide cs: counter-screen hit for Shiga toxin inhibitors, cycloheximide. cell reporter, cycloheximide protein synthesis inhibition counterscreen. max response, %. hit rate 12% among 300,000; in the data active = max response mostly above about 13%, no sharp cut-off; inactive = mostly below about 14%; also: read at 38.3 µM for the half of the compounds with a filed dose; 0% is about no effect
AMA1-RON2 inh: inhibitors of Plasmodium falciparum AMA1-RON2 interaction; AID 720542; hit rate 0.2% among 360,000; Potency, µM (top dose mostly 58.2 µM), for inactives: at the top dose activity change, negative = inhibition, hits mostly inhibitors; AlphaScreen AMA1-biotinylated RON2 peptide binding;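 also: potency is read from the fitted curve at half-maximal effect; 0% = vehicle wells and -100% = peptide control; nearly all actives have a fitted effect of over 45% in size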
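AMA1 (3D7) with his tag at 25 nM final met compounds first, then biotinylated RON2 peptide at 25 nM; detection used donor plus acceptor beads, 10 µg/mL apiece, read by AlphaScreen after 30 min at room temperature.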
AmpC inh detg: blocks E. coli AmpC beta-lactamase in detergent assay; AmpC hydrolysis of nitrocefin, absorbance 480 nm, 0.01% Triton; Potency, µM (top dose mostly 114 µM), without a hit: at the highest dose activity change, negative = inhibition, most hits filed as inhibitors; hit rate 0.041% among 370,000; AID 485294;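 also: potency is read from the fitted curve at half-maximal effect; 0% = no-compound wells and -100% = no-enzyme wells; nearly all actives have a fitted effect of over 25% in size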
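20 mM phosphate pH 7.0 + 0.01% (detergent screen) or 0.0001% Triton X-100; 5.3 nM AmpC reagent; cpd preinc 15 min RT; nitrocefin (800 uM stock) to start; A480 q20 s × 4 min; Activity was normalised to no-enzyme and no-compound control wells.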
The depositor's hits bear a star; ? = inconclusive; / = no result shown; + = active, no number; [ ] = remark or other dose. Unless noted, calls follow the shape of the dose curve; as a rule, active = well fitted curve in the direction sought with a large enough effect; inconclusive = small, poorly fitted or top-dose-only effect, or another doubt; inactive = no such curve, though single readings can be large; an effect the other way counts as inactive or inconclusive.

SMILES | SARS PLpro yeast | Shiga toxin inh | AmpC inh no detg | Cycloheximide cs | AMA1-RON2 inh | AmpC inh detg
O=C(NCc1ccco1)c1cc2sccc2n1Cc1ccccc1 | -77% | 36* | -30% | 56* | -10% | ?
CCOC(=O)N1CCN(C(=O)C2CCCN(c3ncnc4c3nc3n4CCCCC3)C2)CC1 (stereo not given) | -3% | -4 | 78% | 4 | -6% | -2%
O=C(O)C1=C(C(=O)Nc2ccc(F)c(Cl)c2)CCCC1 | -2% | -6 | ? | 7 | 9% | -5%
Cc1ccc(NC(=O)c2cccc(S(=O)(=O)N3CCc4ccccc4C3)c2)nc1 | 4% | / | -55% | / | -6% | -24%
COC(=O)C1CCCCN1C(=O)CCc1nnc(CCc2c[nH]c3ccccc23)o1 (stereo not given) | 1% | 40 | 97% | -2 | -2% | 8%
COc1ccc(CNC(=O)Cn2nnc3ccccc3c2=O)cc1 | 3% | 60* | -5% | 22* | -5% | 8%
Cc1cc(/C=N/NC(=O)c2ccsc2)c(C)n1-c1cnccn1 | -1% | 87* | -26% | 42* | 73% | -3%
COc1cc(CNCc2cccc(OC)c2OC)cc(OC)c1 | 5% | / | -6% | 10 | -22% | -13%
CC(=O)OCC(=O)[C@@]1(O)CC[C@H]2[C@@H]3C[C@H](C)C4=CC(=O)C=C[C@]4(C)[C@H]3[C@@H](O)C[C@@]21C | 4% | -6 | 52% | 1 | -6% | -10%
c1ccc(-c2nc(-c3cccs3)[nH]c2-c2ccccc2)cc1 | -1% | -11 | -26% | 2 | -4% | 0%
CCc1ccc(NC(=O)C(=O)NCC2CCCO2)cc1 (stereo not given) | -2% | 101* | -3% | 46* | 0% | ?
CC(C)(C)C(=O)NC(NC(=O)C(C)(C)C)c1ccc([N+](=O)[O-])cc1 | 11% | 1 | -29% | -6 | 25% | -2%
CCOCC(=O)Nc1nc2ccc(OCC)cc2s1 | 0% | 112* | -2% | 52* | 3% | 4%
COc1ccc(C(=O)n2c(-c3ccco3)nc3ccccc32)cc1 | -16% | 37 | 21% | 31* | -8% | 1%
CCOC(=O)Cc1csc(NC(=O)c2ccco2)n1 | -6% | 50* | -13% | 50* | 13% | -4%
CCCNC(=O)CCSc1nc(-c2ccc3c(c2)OCO3)cc(C(F)(F)F)n1 | / | / | / | / | / | 19%
C=CCOc1ccc(/C=N/NC(=O)CN(c2cc(Cl)ccc2OC)S(=O)(=O)c2ccc(C)c([N+](=O)[O-])c2)cc1 | -6% | -11 | -54% | 0 | 12% | 2%
O=C(NC1CCCCCC1)c1cc2ccccc2oc1=O | / | 43* | -18% | 43* | -4% | ?
CSC1=N/C(=C/c2cccnc2)C(=O)N1Cc1ccc(Cl)cc1 | 0% | -12 | -26% | 44* | 75% | 5%
NC(=O)c1ccc2c(=O)n3c(-c4cccs4)csc3nc2c1 | 4% | 32* | -24% | 25* | -10% | 4%
CC1CN(C(=O)/C=C/c2ccccc2Cl)CC(C)O1 (stereo not given) | -4% | 11 | -1% | -1 | 0% | 3%
NC(=O)C(=O)N/N=C1\CCc2ccccc21 | 0% | 62* | -36%[11.4 µM] | 37* | -12% | -11%
CCC(CC)C(=O)Nc1cccc(SC)c1 | -2% | -6 | -8% | -1 | / | 5%
O=C1C=C(Nc2ccccc2)CC(c2ccccc2)C1 (stereo not given) | 0% | 22 | -16% | 3 | -16% | -1%
CC(C)c1ccc(C2=C(O)c3ccccc3C(=O)C2=O)cc1 | -92% | 10 | -26% | -3 | 0%[2.32 µM] | 2%
SMILES | SARS PLpro yeast | Shiga toxin inh | AmpC inh no detg | Cycloheximide cs | AMA1-RON2 inh | AmpC inh detg
CCCCC(=O)Nc1nc2c(s1)COc1ccccc1-2 | -9% | 42* | -1% | 38* | -4% | -13%
CC1=C(C(=O)N2CCCCCC2)CC(CC(=O)NCCc2ccccn2)C(=O)N1Cc1ccccc1 (stereo not given) | / | / | / | / | 80% | /
N#C/C(=C\c1c[nH]c2ccccc12)C(=O)NC1CCCC1 | -4% | 42* | -43% | 22* | 14% | 1%
CCOc1ccc(NC(=O)C2CCCN2C(=O)OCc2ccccc2)cc1 (stereo not given) | -1% | -6 | 3% | 11 | -19% | -6%
Cc1cc2c(cc1C)C(=O)CCC2 | / | / | / | / | 0% | /
COc1ccccc1CN1CC(C(=O)NCCn2nc(C)cc2C)CCC1=O (stereo not given) | -2% | -9 | 29% | 8 | -5% | -1%
COc1ccc(CNC(=O)c2sccc2C)cc1 | 1% | 22 | 21% | 15* | 0% | ?
CC1COC(C)(CC(=O)NN2C(=O)c3ccccc3C2=O)O1 (stereo not given) | 0% | -12 | -17% | -2 | 8% | -2%
Cc1ccc(NC(=O)CCC(=O)NNC(=S)Nc2ccccc2)c(C)c1 | 0% | -8 | 13% | 1 | 107% | -3%
Cc1ccc(C(=O)Nc2ccsc2C(=O)O)cc1 | 14% | 52* | -16% | 39* | -1% | 2%
O=C(NCCc1ccccc1)C(=O)Nc1ccc2c(c1)OCCO2 | -4% | 74* | -13% | 27* | -1% | -4%
COC(=O)c1ccc(NC(=O)COc2ccc3c(c2)OCO3)cc1 | -3% | -7 | -20% | 20* | 0% | -3%
CC1CC(C)CN(S(=O)(=O)c2ccc(C(=O)N3CCCC3)cc2)C1 (stereo not given) | 6% | -12 | 90% | 6 | -21% | -3%
CN1CCN(Cc2nc(N)nc(Nc3ccc4c(c3)OCCO4)n2)CC1 | -1% | 60* | 3% | 30* | 5% | 0%
COc1cc(-c2ccccc2)nc(N)n1 | 21% | 77* | -7% | 87* | 7% | 0%
CCOC(=O)c1cnc(SCC(C)C)nc1N | 8% | + | -19% | 52* | 10% | -1%
Cc1nc(N/N=C/c2ccccn2)sc1C | -86% | 0 | -6% | 7 | 3% | -2%
COc1cccc2cc(C(=O)Nc3ccc(C)cc3)c(=O)oc12 | / | / | / | / | / | 8%
O=C(NC1CCS(=O)(=O)C1)c1ccc(Br)s1 (stereo not given) | 3% | / | -15% | / | 5% | /
N/C(CS(=O)(=O)c1ccccn1)=N\OC(=O)c1ccccc1Cl | 0% | 57* | -11% | 40* | 10% | 8%
Cc1nc2ccccc2cc1C(=O)NCc1ccc(F)cc1 | -3% | 4 | -37% | 8 | 13% | 0%
Cc1cc2c(s1)c1c(C)nn(Cc3ccccc3F)c(=O)c1n2C | 5µM* | / | -17% | / | / | -8%
Clc1ccc(-c2nnc(-c3ccccc3)o2)c(Cl)c1 | -3% | 119 | -31% | 51* | 2% | -8%

Assay outcomes (PubChem)
